HepG2 viability: HepG2 cytotoxicity, counter-screen for TGF-b inhibitors | HepG2 CAGA-GFP viability, ATP luminescence, 18 h | AID 588856 | 410,000 compounds, 0.76% hits | Potency, µM (top dose mostly 46.1 µM), for the others: at the top dose activity change, negative = cytotoxicity, usual class: cytotoxic
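CellTiter-Glo luminescence gave cytotoxicity after 18 hours at 37 degrees C. The cells were HepG2 CAGA-GFP in 1% FBS DMEM, stimulated with 500 pg/mL TGF-beta after compound addition. %Activity was normalised to no-cell wells (complete cell-killing) and DMSO (no toxicity), and curves were fitted and classified.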
KB-V1 cytotox: kills drug-selected multidrug resistant KB-V1 cells; KB-V1 MDR cells viability, CellTiter-Glo, 72 h; Potency, µM (titrated, usually from 46.1 µM), most hits filed as cytotoxic; 400,000 compounds, 3.4% hits; further: on the % scale 0 is the no-effect control and ±100 the full control effect; nearly all actives have a fitted effect of over 60% in size
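Cells of the MDR subline KB-V1 are plated, dosed with compound at multiple concentrations, and incubated 72 h at 37 degrees C; CellTiter-Glo is then added and luminescence read after 10 min.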
KB-3-1 tox: kills parental KB-3-1 adenocarcinoma cells; Potency, µM (series often up to 46.1 µM), most hits filed as cytotoxic; 400,000 compounds, 1.4% hits; KB-3-1 viability, CellTiter-Glo ATP luminescence, 72 h; AID 1347075; further: on the % scale 0 is the no-effect control and ±100 the full control effect; nearly all actives have a fitted effect of over 60% in size
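Multi-concentration cytotoxicity screen in KB-3-1 cells grown in DMEM lacking phenol red with 10% FBS. After 72 h at 37 °C with compound, ATP-dependent luminescence was recorded.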
ATXN viability: viability counter-screen for ATXN expression inhibitors; 400,000 compounds, 0.49% hits; S2 cells (HEK-293 line with an ATXN2-luciferase reporter) viability, CellTiter-Fluor protease fluorescence, 24 h; Potency, µM (top dose mostly 56.7 µM), hits mostly cytotoxic; AID 651635; further: nearly all actives have a fitted effect of over 40% in size
TGFb inhibitor: TGF-b pathway inhibition; HepG2 CAGA-GFP TGF-b/SMAD3 reporter, GFP fluorescence, 18 h; TGF-beta stimulated, 500 pg/mL final; Potency, µM (titrated, usually from 46.1 µM), for the others: at the highest dose activity, negative = inhibition, usual class: inhibitors; 410,000 compounds, 1.2% hits; AID 588855; further: on the % scale 0 is the no-effect control and ±100 the full control effect; nearly all actives have a fitted effect of over 65% in size
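GFP signal (ex488/em500-530) from TGF-beta-stimulated HEPG2 CAGA-GFP cells, 500 pg/mL final, 18 h at 37 degrees C in DMEM plus 1% FBS, normalized to unstimulated and DMSO-stimulated controls.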
ATXN2 expr inh: ATXN2 expression inhibition. AID 1745845. 360,000 compounds, 0.72% hits. Potency, µM (titrated, usually from 57 µM), inactives show top-dose activity change, negative = inhibition, hits mostly inhibitors. HEK-293 ATXN2-luciferase reporter, luminescence, 24 h; further: on the % scale 0 is the no-effect control and ±100 the full control effect; nearly all actives have a fitted effect of over 55% in size
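ATXN2-luciferase reporter cells (luciferase flanked by upstream and downstream ATXN2 gene portions) were treated 24 h at 37 °C with compounds at up to 57 uM. SteadyGlo luminescence gave expression; GF-AFC fluorescence gave viability.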
The depositor's hits bear a star; i = inactive; ? = inconclusive; · = no result given. Compounds with a hit are over-represented: about 5.9% of the library has one in this group of screens. The call rests on the fitted dose curve; in most records, active means well fitted curve in the direction sought with a large enough effect; inconclusive means small, poorly fitted or top-dose-only effect, or another doubt; inactive means no such curve, though single readings can be large; an effect the other way counts as inactive or inconclusive. Potency means the concentration at half of the fitted maximal effect.

SMILES	HepG2 viability	KB-V1 cytotox	KB-3-1 tox	ATXN viability	TGFb inhibitor	ATXN2 expr inh
CC1CN(CCC(=O)NC(c2cccnc2)C(F)(F)F)Cc2cc(Cl)ccc2O1 (stereo not given)	·	·	·	i	·	·
CCNC(=O)NC(=O)CSc1ccc(S(=O)(=O)N(C)C2CCCCC2)cn1	9%	21µM*	i	?	-3%	-14%
CCOc1ccc(NC(=O)CN2CCN(CC(=O)Nc3ccc(Cl)c(C(F)(F)F)c3)CC2)cc1	13µM*	i	i	?	?	?
CCOc1ccc(NC(=O)C2CCN(c3nnnn3-c3ccccc3)CC2)cc1	-11%	8.2µM*	i	i	-6%	-7%
CS(=O)(=O)c1ccc(-c2sc3ccccc3c2C#CCCO)cc1	-33%	i	i	?	11µM*	?
CCCCNC(=O)C(NC(=O)c1cccs1)C(=O)c1ccccc1 (stereo not given)	·	?	i	·	·	·
CSc1ccc(Cn2c(C)c(C(=O)NCc3ccc(Cl)c(Cl)c3)sc2=O)cc1	-4%	16µM*	15µM*	i	?	-28%
O=C(c1ccccc1)c1cc([N+](=O)[O-])ccc1N1CCCC1	-28%	i	?	i	-16%	-35%
C/C=C/c1ccc(OCC(=O)O)c(OC)c1	3%	i	i	i	-18%	1%
COc1cc(-c2noc(-c3ccc(NCc4cccnc4)c([N+](=O)[O-])c3)n2)cc(OC)c1OC	-3%	26µM*	i	i	-3%	-7%
Cc1ccc(NC(=O)C2CCN(S(=O)(=O)c3ccc4c(c3)OCCCO4)CC2)nc1	0%	?	16µM*	i	-13%	-14%
CCCC[C@H]1CCCO[C@@](C(=O)NCCN2CCOCC2)(C(F)(F)F)C1	-6%	·	·	·	-23%	·
O=C(CCCCCn1c(=O)[nH]c2ccccc2c1=O)NCCc1ccccc1	2%	i	i	·	21%	·
CCOC(=O)C1=C(CS(=O)(=O)c2c(C)cc(C)cc2C)NC(=O)NC1c1cccc(OC)c1 (stereo not given)	-14%	i	i	i	-6%	-9%
O=C(CCCSc1ccccc1)Nc1ccc(Cl)c(S(=O)(=O)N2CCOCC2)c1	-4%	2.6µM*	?	i	?	-27%
O=C1N=c2ccccc2=C1c1sc(=S)n(-c2ccc(O)cc2)c1O	-4%	i	i	i	1%	-8%
CCc1ccc(CNC(=O)CCN2C(=O)COc3ccccc32)cc1	-8%	·	·	·	-37%	·
COC1=C(Nc2ccc(O)cc2)C(=O)c2ccccc2C1=O	-84%	?	?	?	?	-17%
CC(=O)N(CCC(Cc1ccccc1)c1ccc2c(c1)OCO2)Cc1ccc(Cl)cc1 (stereo not given)	10µM*	?	?	?	?	?
CCOC(=O)CSC1=NC(=O)/C(=C\c2ccc(Cl)cc2)S1	-41%	?	?	?	9%	25µM*
Cc1nn(-c2ccccc2)c2nc(-c3cccs3)cc(C(=O)NN)c12	-29%	i	?	i	10µM*	?
Cc1ccccc1C1N=C2Oc3ccccc3C=C2C(=O)N1 (stereo not given)	-28%	4.1µM*	7.3µM*	·	10%	-4%
COCCN1CCN(C(=O)c2cnn(-c3nccc(-c4ccccc4OC)n3)c2-c2ccco2)CC1	·	·	·	i	·	·
Cc1ccc(NC(=O)c2ncn(CCCN[C@H](C)c3cccc4ccccc34)n2)cc1C	-103%	i	i	22µM*	?	?
CN(C)CCNc1ccc2nnn3c4ccc(O)cc4c(=O)c1c23	-14%	?	7.3µM*	?	?	?
COc1cc(=O)n2c(c1C(=O)NC(C)c1ccco1)CCN(Cc1ccccc1Cl)CC2 (stereo not given)	·	·	·	i	·	·
COc1ccc(S(=O)(=O)N2CCOCC2)cc1N(C)S(=O)(=O)c1ccc(C)cc1	6%	?	i	i	5%	-7%

Screening data as filed in PubChem.
